Test results: ChEMBL document CHEMBL3988442, “University of Dundee, Small-Polar-MMV Screening Library” (2021)
Hit rate of the full screen: of about 48,000 compounds, about 13,000 (27%) showed an effect of 50% or more. This is one part of the list.

What follows are compounds tested on Wolbachia pipientis (assay: Anti-Wolbachia Cell-Based Screen). Conditions: 5 µM.
Type: functional
Design: scale not given: in the data most compounds retested in dose-response had high values

SMILES	Percent Effect
COCCc1noc(CN(C)C(=O)C(C)N2CCc3ccccc3C2)n1 (stereo unspecified)	110.4%
CCc1noc(CNc2ccc(C(=O)N3CCCC(C)C3)cc2C)n1 (stereo unspecified)	-0.296%
CN(Cc1nc(CC2CC2)no1)CC1Cc2ccccc2O1 (stereo unspecified)	1.11%
CN(CCC(C)(C)O)C(=O)C1CCC(=O)N(Cc2ccc(Cl)cc2)C1 (stereo unspecified)	-7.945%
Cn1nc2c(cc1=O)CN(Cc1nnc(-c3ccc(F)cc3)o1)CC2	-3.918%
O=C(c1cnccn1)N1C[C@@H]2[C@@H](C1)OCC(=O)N2CC1CCCC1	-6.759%
CN(Cc1cccs1)C(=O)CNC1CCc2ncnn2C1 (stereo unspecified)	-0.9071%
CC1CCN(CCNC(=O)Nc2ccc(F)cc2Cl)CC1	1.976%
COc1ccccc1CN1CCCCC1c1n[nH]cc1-c1cc(C)no1.Cl (stereo unspecified)	107.2%
CCS(=O)(=O)N1C[C@@H](Oc2ccccn2)[C@H]2OCCC[C@H]21.O=C(O)C(F)(F)F	-45.01%
Cc1nccn1-c1cc(CNC(=O)c2ccccn2)ccn1	-23.44%
COc1ccccc1CN(C)Cc1ccnc(C2CCCO2)n1 (stereo unspecified)	134%
CCc1n[nH]c(C2CN(C(=O)c3cscn3)CCO2)n1 (stereo unspecified)	131.5%
COc1cc(CNCCNC(=O)c2ccc(O)cc2)ccc1SC	-8.251%
CCCn1nc(C)c2c1NC(=O)CC2c1ccc(CN2CCCC2)s1 (stereo unspecified)	1.67%
Cc1ccccc1CN1C[C@@H](CN(C)CCO)[C@@H](CO)C1	4.643%
CC(C)c1nn(CC(=O)N2CCCC2)c(=O)c2c1cnn2C(C)(C)C	46.37%
Cc1ccc(NC2CCN(C(=O)c3ccc(F)c(C)c3)CC2)nn1	89.48%
Cc1ccccc1CN1CCN(C(=O)CN2CCOC2=O)CC1	-7.914%
N[C@H]1CN(C(=O)c2cnc3cc(Cl)ccc3c2O)C[C@@H]1C1CC1	6.977%
CC(C)c1nnc(NC(=O)NC2CCOc3ccccc32)s1 (stereo unspecified)	-12.43%
CCCc1nc(CN(CC)C(=O)c2ccc3ncsc3c2)no1	-3.567%
Cc1nccn1CCCC(=O)N1CCN(c2cccnc2)CC1	-0.7063%

SMILES	Percent Effect
CCOc1cccc2c1OCC(C(=O)NC(C)Cn1cccn1)=C2 (stereo unspecified)	-1.745%
CC(C)C(C)NC(=O)Nc1ccccc1CN1CCOCC1 (stereo unspecified)	-2.62%
Cc1ncnc2c1CCN(c1ccccn1)CC2.O=C(O)C(F)(F)F	-1.048%
Cc1cnc(N2CCC3(CC2)CC(NC(=O)C(C)C)CO3)nc1 (stereo unspecified)	-15.93%
Cc1ccc(C(C)NCc2cn(CCC(N)=O)c3ccccc23)cc1C (stereo unspecified)	-0.5436%
CCOc1cc2c(cc1CN1CCC3(CC1)CNC(=O)C3)CCC2	89%
O=C(Nc1ccc(-c2ccn[nH]2)cc1)C1CCCN(Cc2ccoc2)C1 (stereo unspecified)	1.932%
c1ccc(-c2cnc(CN3CCCC3Cn3cncn3)o2)cc1 (stereo unspecified)	-9.309%
CC(Cn1cncn1)NCCN1CCc2ccccc2C1 (stereo unspecified)	12.32%
O=c1cc(Cn2ccnc2)nc2n1CCCN(CC1CCOCC1)C2	-2.581%
CC1CCCN(C(=O)NCC(F)F)C1 (stereo unspecified)	-0.801%
CN(C)CC1CSCCCN1S(=O)(=O)Cc1cccc(F)c1 (stereo unspecified)	24.8%
Cc1ccc(-c2nc(CC(=O)NCC(C)N3CCOCC3)cs2)o1 (stereo unspecified)	-1.179%
Cc1nc(Oc2ccccc2Cl)sc1C(=O)O	98.65%
Cc1cc(S(=O)(=O)Nc2onc(C)c2C)sc1C	-16.29%
CC(C)Cc1nc(CN2CCC(N3CCN(C)C3=O)CC2)no1	-0.1019%
COCCN1C[C@@H](C(=O)O)[C@H](c2ccccc2C)C1	-9.465%
Cn1cnc2c1CCN(CC(=O)N(Cc1ccsc1)C1CC1)C2	-10.64%
Cc1nn(CC(=O)N2CCCC2Cn2cccn2)c(C)c1Cl (stereo unspecified)	-2.085%
CCN(CC)C(=O)[C@@H]1C[C@H](N)CN1c1nnc(-c2ccccc2)s1	5.055%
CS(=O)(=O)NC[C@H]1OC[C@@H](NC2CCC(F)(F)CC2)[C@@H]1O	-4.949%
Cc1cccc(N2CCN(C(=O)C3CC4(CCNCC4)CN3)CC2)n1 (stereo unspecified)	-9.883%
COC(=O)c1ccc(C(=O)NCc2nn(C)c3c2COCC3)cc1	116.6%

SMILES	Percent Effect
Cc1cc(C)c(CNC(=O)NCCNc2ccccn2)c(=O)[nH]1	9.095%
Cc1noc(C)c1CN1Cc2ccnn2CC(C(=O)NCC2CC2)C1.O=C(O)C(F)(F)F.O=C(O)C(F)(F)F (stereo unspecified)	-16.43%
Cc1cc(C(=O)N2CCCC(Cn3cc(C4CC4)nn3)C2)nc(C)n1 (stereo unspecified)	-17.66%
CC(=O)N1CCOC(c2c(C(=O)NC(C)(C)C)sc3ccccc23)C1 (stereo unspecified)	161.4%
Cc1nc(CN(C)C2CCN(CC3CCOCC3)C2)no1 (stereo unspecified)	108.1%
N#Cc1cc(Cl)ccc1N1CCOC(C(N)=O)C1 (stereo unspecified)	-16.78%
CC(C)c1nc(CN(C)C(=O)CNS(=O)(=O)c2cccs2)no1	-26.42%
Cc1cc(=O)c(C(=O)N2CCN(C)c3ccccc3C2)c[nH]1	106.1%
Cc1cc2cc(C(=O)N[C@@H]3CC[C@@H](N4CCOCC4)[C@@H]3O)ccc2o1	-19.97%
O=C(CO)N1CCN(S(=O)(=O)CCCF)CC1	-8.107%
CCOCc1nc2c(c(N(C)Cc3ccsc3)n1)CCNCC2	-15.95%
O=C(c1cccc2c1OCCO2)N1CCCC1Cn1cccn1 (stereo unspecified)	5.303%
O=C(c1ccc[nH]1)N1CCc2c(cccc2S(=O)(=O)N2CCOCC2)C1	94.62%
O=C(O)C(F)(F)F.O=C(O)C(F)(F)F.O[C@H]1CCN(CC2CC2)[C@H]1Cc1ccncc1	1.351%
Cc1cc(N2CCN(C3CCSCC3)CC2)n2nc(C)c(C)c2n1	-17.53%
COCCN1CCc2ncnc(OC(C)C)c2CC1.O=C(O)C(F)(F)F	107.2%
CC(C)(C)OC(=O)N1CCCCC1C(=O)NCc1cc[nH]n1 (stereo unspecified)	-6.483%
CN(Cc1cc(F)cc2cccnc12)CC1CCN(CCO)CC1	-1.587%
Cc1nc(C(=O)N2CCC(Nc3cccnn3)CC2)cs1	-1.209%
CC(c1nc(C(C)(C)C)no1)N1CCN(C(=O)CN2CCOCC2)CC1 (stereo unspecified)	87.21%
CC(C)N1CCC(CC(=O)N2CCN(Cc3nccn3C)CC2)CC1	103.8%
CN1CCN(c2ncnc3c2CCN(Cc2nccn2C)CC3)CC1	-1.995%
Cn1cccc1C(=O)N[C@@H]1CN(CC2CC2)[C@@H]2COC[C@@H]21.O=C(O)C(F)(F)F	-18.52%

SMILES	Percent Effect
Cc1cccc(C)c1NC(=O)c1cccc(CN2CCCC2C)c1 (stereo unspecified)	11.58%
CN(C)Cc1ccc(C2CCCCN2C(=O)c2ncccc2O)cc1 (stereo unspecified)	1.796%
COc1cccc(F)c1C(C)NC(=O)NCCc1ccc(C)nc1 (stereo unspecified)	1.538%
Cc1cnn(CC2CCCN2CC(=O)Nc2nccs2)c1 (stereo unspecified)	91.79%
COCCC(=O)N(C)Cc1nc(C(F)(F)F)cs1	98.57%
Cc1nnc(N2CCC(CN(C)C(C)C)CC2)c(C#N)c1C	6.063%
O=C(CC1CCCO1)NCCc1ccccc1Br (stereo unspecified)	-5.645%
O=C(NC[C@H]1OC[C@@H](NCc2cccs2)[C@@H]1O)N1CCOCC1	1.798%
COCC(=O)Nc1ccc([C@@H](O)[C@H]2COCC(=O)N2CC(C)C)cc1	0.04576%
O=C(O)C(F)(F)F.O=C(c1ccnnc1)N1C[C@H](Oc2ccccn2)[C@H]2OCCC[C@H]21	96.83%
COC(=O)CN(C(=O)c1ccco1)c1cccc(F)c1	6.947%
Cc1nc(NC(=O)C(C)S(C)(=O)=O)sc1Cc1ccc(F)cc1 (stereo unspecified)	3.284%
O=C(NS(=O)(=O)c1cc(Cl)sc1Cl)c1cccc2c1OCCO2	-19.53%
CCN(CC(C)C#N)C(=O)CNc1ccc(F)c(C)c1 (stereo unspecified)	98.55%
CC(C)(C)c1cc(C[C@H]2CNCC[C@H]2CC(=O)NC2CCCCC2)no1	10.2%
CCCc1nnsc1C(=O)NCC1CCN(c2ccccn2)CC1	-9.247%
CC(N1CCN(C(=O)NCc2cccc(C#N)c2)CC1)C(F)(F)F (stereo unspecified)	-0.6976%
CC(=O)Nc1nc(SCc2ccc3c(c2)OCO3)ns1	70.31%
Cc1nc(C)c(S(=O)(=O)NC(=O)c2ccoc2)s1	99%
Cc1nc(CC(=O)N2CCC(c3ccn4nccc4n3)CC2)cs1	100.2%
Cn1cnnc1S(=O)(=O)C1CCN(S(=O)(=O)c2ccc(F)c(Cl)c2)CC1	-4.538%
CN1CCN(C(=O)c2ccc(=O)n(C)c2)c2ccccc21	6.731%
CNC(=O)C1CCCN(C(=O)OC)C1 (stereo unspecified)	-23.89%

SMILES	Percent Effect
Cn1ccnc1C(=O)NCc1cnc2n1CCN(CC1CC1)CC2.O=C(O)C(F)(F)F.O=C(O)C(F)(F)F	88.03%
CN(CCOc1cccc(CNC(=O)C2CC2)c1)C1CCOCC1	-18.9%
O=S(=O)(NCC1(O)CCOc2ccccc21)c1cccs1 (stereo unspecified)	-3.854%
OCc1c(Cl)ncn1-c1ccccc1	94.93%
CCc1nc(Cn2c(=O)n(CC)c3ccccc32)no1	-6.157%
O=C(C1=CCCC1)N1CCC[C@]2(C[C@@H](Oc3ncccc3F)CO2)C1.O=C(O)C(F)(F)F	-5.101%
COc1ccc(F)c(CN2CCCC(O)(CNCc3ccon3)C2=O)c1 (stereo unspecified)	-2.252%
CCc1ncc(C(=O)N2CCCOC(Cn3cccn3)C2)cn1 (stereo unspecified)	5.482%
O=C(CN1CC(n2cccn2)C1)NCCc1c[nH]c2ccccc12	-3.25%
Cn1cc(CN2C[C@@H](NC(=O)c3cscn3)[C@H]3OCCC[C@H]32)cn1.O=C(O)C(F)(F)F.O=C(O)C(F)(F)F	-10.62%
O=C1CN(Cc2nnc(-c3ccc(Br)cc3)o2)CCN1	-13.92%
CCOc1ccc(NC2CCN(C)C2=O)cn1 (stereo unspecified)	-24.45%
CCn1cc(CNC(C)c2noc(-c3ccc(Cl)cc3)n2)cn1 (stereo unspecified)	5.108%
CCOC(=O)c1coc(N2CCC(C(C)N3CCCC3)CC2)n1 (stereo unspecified)	0%
CS(=O)(=O)Cc1cccc(CNS(=O)(=O)c2ccc(F)c(F)c2)c1	-9.477%
Cn1cccc1CN1CCc2c(nc(-c3ccccn3)[nH]c2=O)C1	114.7%
O=C(O)C(F)(F)F.O=C([C@@H]1COC[C@H]2CN(C3CCCC3)C[C@H]21)N1CCC(F)CC1	-0.4691%
CN(CC1CCCCO1)S(=O)(=O)c1cccc(C(=O)N2CCOCC2)c1 (stereo unspecified)	99.86%
O=C(O)C1(Cc2cccc(-c3ccc(F)c(F)c3)c2)CCOCC1	-9.122%
